From PubChem
CtBP-E1A blk – CtBP/E1A binding inhibition | AlphaScreen GST-E1A/His-CtBP binding, 1536-well; active compounds read low | activity change, % (no concentration beside the values) | 0.49% of 340,000 active; in the data active = activity change below about -65%; inconclusive = mostly about -30% to -63%
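Homogeneous bead-based format: GST-tagged E1A captured on glutathione donor beads, His-tagged CtBP on nickel acceptor beads; compounds precede bead addition by 2 h at 37 °C.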
Six1-Eya2 blk – inhibitors of human Six1/Eya2 interaction | Q15475+O00167 | AlphaScreen GST-Six1/His-Eya2 binding, biochemical; active compounds read low | AID 651725 | activity change, % (no concentration beside the values) | 0.56% of 360,000 active; in the data active = activity change below about -65%; inconclusive = mostly about -30% to -63%
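GST-Six1 + His-Eya2 (5X stock: 250/500 nM); Tris pH 8.0, 300 mM NaCl, 0.05% BSA, 0.02% Tween 20; GSH donor/Ni acceptor beads; 1 h 37 °C dark; AlphaScreen readout.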
IL1B secr inh – inflammasome signaling inhibition, IL-1 beta readout | THP-1 LPS/ATP IL-1B secretion, AlphaLISA, 16 h; active compounds read low | 4.7% of 360,000 active | activity change, % at 57.5 µM | AID 743279; in the data active = activity change below about -50%; inconclusive = mostly about -30% to -49%
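THP-1 cells pretreated 1 hr with compounds (up to 57.5 uM final), then stimulated with LPS (250 ng/mL final) plus ATP (1.25 mM final); secreted IL-1B measured by AlphaLISA after 16 hr, decreased signal indicating inhibition.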
DT40 TDP1 CPT – DT40-hTDP1 cell growth loss with CPT; chicken DT40 Tdp1-/-;hTDP1 cells + 20 nM CPT, ATP luminescence, 48 h; Potency, µM (highest dose often 46.2 µM), inactives show at the highest dose activity change, negative = growth inhibition, usual class: inhibitors; 12% of 420,000 active; AID 686979; also: potency is read from the fitted curve at half-maximal effect; nearly all actives have a fitted effect of over 55% in size
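Chicken DT40 Tdp1-/- cells complemented with human TDP1, 400 cells/well, exposed to compounds plus 20 nM camptothecin for at least 48 h at 37 C; viability read as ATP content by CellTiter-Glo luminescence.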
TDP1 inh – TDP1 (human) enzyme inhibition; Q9NUW8; recombinant TDP1, AlphaScreen DNA substrate cleavage; Potency, µM (top dose mostly 130 µM), inactives show at the top dose activity change, negative = inhibition, usual class: inhibitors; 0.28% of 350,000 active; AID 485290; also: potency is read from the fitted curve at half-maximal effect; nearly all actives have a fitted effect of over 40% in size
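Here, a 5' biotin and 3' phosphotyrosine-FITC DNA oligonucleotide reports Tdp1 activity: intact substrate bridges AlphaScreen beads, while cleavage leaves a 3' phosphate and drops signal. All incubations at room temperature.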
TDP1 cell noCPT – qHTS for Inhibitors of human tyrosyl-DNA phosphodiesterase 1 (TDP1): qHTS in cells in absence of CPT; DT40 Tdp1-/- hTDP1 cells, no CPT, ATP luminescence, 48 h; Potency, µM (series often up to 46.2 µM), inactives show at the top dose activity change, negative = growth inhibition, actives largely listed as inhibitors; 15% of 420,000 active; AID 686978, 2013; also: potency is read from the fitted curve at half-maximal effect; nearly all actives have a fitted effect of over 55% in size
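Growth of hTDP1-complemented DT40 Tdp1-knockout cells is measured by ATP luminescence after at least 48 hr compound exposure at 37 °C, with DMSO substituting for the 20 nM CPT used in the parallel screen.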
Numbers without * were called inactive; ? = inconclusive; . = no result given; [ ] = another dose, or the depositor's remark. The list is not random: actives were taken first. Their share in the collection is about 18%. Unless noted, calls follow the shape of the dose curve; as a rule, active = well fitted curve in the direction sought with a large enough effect; inconclusive = small, poorly fitted or top-dose-only effect, or another doubt; inactive = no such curve, though single readings can be large; an effect the other way counts as inactive or inconclusive. % is scaled to controls: 0 for no effect and ±100 for the full control effect.

SMILES	CtBP-E1A blk	Six1-Eya2 blk	IL1B secr inh	DT40 TDP1 CPT	TDP1 inh	TDP1 cell noCPT
CCn1cc(SCC(=O)N2CCc3ccccc32)c2ccccc21	-12.5	-2.3	-2.0	?	0.0%	20.6µM*
CN(C)S(=O)(=O)N1CCN(CC(O)COc2ccc3cc(Br)ccc3c2)CC1 (stereo unspecified)	-5.5	-14.4	-2.9	14.6µM*	6.6%	8.2µM*
CCc1cccc(CC)c1NC(=O)Cn1c(-c2ccccc2Cl)nc2ccccc21	11.4	4.8	25.6	0.9%	0.0%	-4.9%
O=C1CSC(c2cn(-c3ccccc3)nc2-c2ccccc2)N1Cc1ccco1 (stereo unspecified)	-17.6	-18.8	-23.7	?	-5.6%	18.4µM*
Cc1nc(N2CCCCC2)c2c(C)c(C(=O)Nc3cccc(C(F)(F)F)c3)sc2n1	.	12.4	-7.7	?	-2.6%	?
CSc1cccc(N=C2C(=O)Nc3ccccc32)c1	-5.7	6.0	9.2	-9.8%	.	0.6%
CC(=O)c1cccc(NC(=O)Cn2ccn3nc(-c4ccccc4)cc3c2=O)c1	.	.	.	7.1%	3.8%	2.8%
COC(=O)CCC(=O)OC1(C)C(=O)C=C2C=C(C3CC3)N(CC3CC3)C=C2C1=O (stereo unspecified)	-0.6	2.1	16.7	-2.5%	3.5%[21 µM]	-8.3%
Cc1ccc(/C([O-])=C(/C(=S)NCc2ccccc2)[n+]2ccccc2)cc1[N+](=O)[O-]	-19.7	-19.6	-23.7	-23.5%	5.4%	?
O=C(CS(=O)(=O)Cc1ccccc1)N1CCN(c2ccccc2F)CC1	-6.0	-2.2	-9.3	-3.5%	0.5%	-22.2%
CC(C)(C)NC(=O)CSc1ncnc2c1nnn2Cc1ccccc1Cl	11.7	-3.9	-60.3*	?	-2.0%	?
CCN(CC)CC(O)Cn1c(C)c(-c2ccccc2)c2cc([N+](=O)[O-])ccc21 (stereo unspecified)	-13.2	-9.4	-76.6*	20.6µM*	.	9.2µM*
Cc1ccc(Nc2nnc(SCC(=O)NC3CC3)s2)cc1	-9.4	0.6	11.5	-0.8%	0.6%	14.9%
C/C(=N\NC(=O)c1n[nH]c2c1CCC2)c1ccco1	-19.9	-19.4	.	-21.9%	.	?
[O-]/[N+](=C\c1ccccc1)c1ccc(Br)cc1	.	0.9	1.0	?	9.3%	16.4µM*
O=C(C1=C[C@@H](c2ccc(Br)cc2)C[C@@H](OCc2ccc(CO)cc2)O1)N1CCN(Cc2ccc3c(c2)OCO3)CC1	-15.3	-18.7	-25.2	?	3.8%	18.4µM*
CC(C)Nc1ccc(C(CC(N)=O)NC(=O)Cc2ccc(Br)cc2)cc1[N+](=O)[O-] (stereo unspecified)	-1.0	-5.4	-9.1	13µM*	2.5%	20.6µM*
Cc1ccccc1-c1nnc(C2CCN(S(=O)(=O)c3ccc(Cl)cc3)CC2)o1	.	.	.	5.8µM*	-1.3%	3.66µM*
Nc1c(C(=O)Nc2ccc(C(F)(F)F)cc2)sc2nc(-c3cccs3)ccc12	.	.	.	11.1%	.	4.6%
COc1ccc([N+](=O)[O-])cc1NC(=O)COC(=O)c1ccccn1	2.9	-18.0	12.2	-3.9%	6.3%	-17.2%
CC(C)[C@H](NC(=O)N1CCn2c1nc1ccccc12)C(=O)N[C@@H](C(=O)O)c1ccccc1	-6.9	2.4	5.2	-8.4%	.	-19.0%
CCC1CCCCN1CCNC(=O)C1CCN(S(=O)(=O)c2cccc3nsnc23)CC1 (stereo unspecified)	.	19.2	-9.9	-3.8%	0.6%	-11.3%
CC1CN(C(=O)c2cc(S(=O)(=O)N(C)c3ccc(F)cc3)ccc2Cl)CC(C)O1 (stereo unspecified)	1.3	-1.1	1.6	2.31µM*	-1.3%	1.03µM*
CC(C)CC(=O)Nc1ccc(Cl)c(-c2nc3ccccc3[nH]2)c1	.	.	.	?	-0.5%	?
FC(F)(F)c1nc2nc(Cl)c(Cl)nc2[nH]1	2.2	-3.4	31.0	?	.	20.6µM*
SMILES	CtBP-E1A blk	Six1-Eya2 blk	IL1B secr inh	DT40 TDP1 CPT	TDP1 inh	TDP1 cell noCPT
CCOC(=O)[C@]12CCCC=C1N(Cc1cccc3ccccc13)C(=O)[C@H](CC(=O)N1CCCC1)C2	-7.1	0.4	-19.0	?	.	20.6µM*
Fc1cccc(Cc2c(-c3ccc(Cl)cc3)nc3ccc(Br)cn23)c1	4.0	1.9	?	?	.	16.4µM*
COC(=O)[C@]12CCCCC=C1N(CCC1=CCCCC1)C(=O)[C@H](CC(=O)NCc1ccc(OC)c(OC)c1)C2	-4.1	-11.0	-11.8	?	.	?
Cc1ccc(-n2nc(C)c(C(=O)Nc3cccc(C(=O)NC4CC4)c3)n2)c(C)c1	-8.6	-2.8	-28.1	11.6µM*	1.8%	8.2µM*
CCOCCc1nn2c(=O)cc(COC(=O)c3ccccc3NC(=O)c3ccc(C)cc3)nc2s1	.	.	.	-17.4%	-6.2%	4.9%
O=C(CN1C(=O)c2cccc3cccc1c23)NC1CCCCC1	-5.3	-7.6	54.5	11.0%	.	-4.3%
Cc1ccc(SCC(=O)N2CCOCC2)cc1	7.4	-1.7	-7.8	-15.0%	7.2%	-16.6%
Cc1ccc(Cl)cc1-n1c(=O)cc(N2CCN(c3ccccc3)CC2)[nH]c1=O	.	.	.	-27.7%	-9.9%	?
CC1(C)CC(=NOC(=O)c2ccccc2)CC(C)(C)N1	5.0	4.2	10.2	?	5.8%	1.3%
Cn1c(=O)[nH]c(=O)c2c1nc(N1CCCC1)n2CC(O)COc1ccccc1 (stereo unspecified)	0.0	9.7	19.2	-15.2%	5.9%	-13.8%
C=CCC[C@H](Cc1ccc(F)cc1)C(=O)OC[C@@H](NC(=O)[C@H](CC=C)CC(=O)NCCO)c1ccccc1	3.3	-2.3	-13.2	20.6µM*	0.4%	?
O=C(CSc1nc2ccccc2o1)N1CCCC1	-3.6	7.5	3.0	-2.8%	5.1%	-20.2%
Cc1ccc(/C=N/NC(=O)c2ccc3ccccc3c2)s1	-5.2	-3.0	46.6	0.82µM*	1.4%[56.1 µM]	0.82µM*
O=C(O)c1ccc(N=Nc2c(O)[nH]c3ccccc23)cc1	-6.6	-16.1	13.4	?	2.9%	?
COC(=O)C1=C(CCc2ccccc2)NC(=O)NC1c1ccc(Cl)cc1 (stereo unspecified)	-18.0	-4.2	-52.1*	?	.	?
Nc1c(NCc2ccccc2)c(=O)[nH]c(=O)n1Cc1ccccc1	6.9	2.7	-14.9	?	-2.3%	18.4µM*
COCCNC(=O)c1c[nH]c2ccc(S(=O)(=O)Nc3ccccc3F)cc2c1=O	-11.4	-1.1	-1.4	-21.0%	.	-0.6%
O=C(CN(Cc1ccccc1)S(=O)(=O)c1cccc(C(F)(F)F)c1)NC1CCCCC1	-1.6	-1.2	1.4	?	-5.3%	?
CCOc1cc(N(CC)CC)ccc1/C=C(/C#N)c1nc2ccccc2[nH]1	-16.4	-28.7	?	16.4µM*	8.3%	10.3µM*
